Screening results (PubChem)
Rows were chosen to be rich in hits. Some 18% of all compounds tested hit in one or more screens of this group.
CtBP-E1A blk: CtBP/E1A binding inhibition. AlphaScreen GST-E1A/His-CtBP binding, 1536-well; active compounds read low. activity change, % (no concentration beside the values). actives 0.49% (n = 340,000). AID 651724; in the data active means activity change below about -65%; inconclusive means mostly about -30% to -63%
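Steps: dispense buffer (Tris pH 8.0, NaCl 300 mM, TCEP 1 mM, BSA, Tween 20); add 5X protein mix (GST-E1A, His-CtBP, 125 nM each); pin 23 nL compound; 2 h at 37 °C, dark; add 5X beads (50 ug/mL); 1 h; read.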
TDP1 inh: inhibitors of human tyrosyl-DNA phosphodiesterase TDP1; Q9NUW8; recombinant TDP1, AlphaScreen DNA substrate cleavage; Potency, µM (titrated, usually from 130 µM), for the others: top-dose activity change, negative = inhibition, hits mostly inhibitors; actives 0.28% (n = 350,000); AID 485290; further: potency means the concentration at half of the fitted maximal effect; nearly all actives have a fitted effect of over 40% in size
Target sequence (Q9NUW8 whole entry, looked up): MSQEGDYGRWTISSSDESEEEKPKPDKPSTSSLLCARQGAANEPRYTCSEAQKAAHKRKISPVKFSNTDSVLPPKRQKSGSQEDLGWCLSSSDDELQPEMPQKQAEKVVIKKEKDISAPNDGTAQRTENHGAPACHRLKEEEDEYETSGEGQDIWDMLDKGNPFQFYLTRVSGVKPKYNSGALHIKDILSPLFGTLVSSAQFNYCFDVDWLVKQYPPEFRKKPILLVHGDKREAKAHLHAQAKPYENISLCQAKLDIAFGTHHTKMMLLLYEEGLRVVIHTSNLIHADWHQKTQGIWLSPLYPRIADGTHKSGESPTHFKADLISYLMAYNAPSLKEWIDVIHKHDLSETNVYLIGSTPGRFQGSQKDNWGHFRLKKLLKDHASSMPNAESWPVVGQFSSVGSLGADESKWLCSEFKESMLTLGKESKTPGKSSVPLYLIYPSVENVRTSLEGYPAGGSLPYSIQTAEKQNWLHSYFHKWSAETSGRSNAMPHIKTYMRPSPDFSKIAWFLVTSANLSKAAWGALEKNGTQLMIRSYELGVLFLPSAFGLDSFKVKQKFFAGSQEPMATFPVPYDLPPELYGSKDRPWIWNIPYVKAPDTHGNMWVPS
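E. coli-derived human Tdp1, 1 nM final. Cpd preinc 15 min RT; substrate 15 nM final, 5 min RT; AS bead mix 10 ug/ml final, 10 min RT. Signal loss = tyrosine-FITC cleavage. No-enzyme wells = max signal.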
TDP1 cell CPT: growth inhibition of DT40 Tdp1-/-;hTDP1 cells with camptothecin (screen for TDP1 inhibitors) | Potency, µM (titrated, usually from 46.2 µM), for the others: at the top dose activity change, negative = growth inhibition, usual class: inhibitors | AID 686979 | chicken DT40 Tdp1-/-;hTDP1 cells + 20 nM CPT, ATP luminescence, 48 h | actives 12% (n = 420,000); further: potency means the concentration at half of the fitted maximal effect; nearly all actives have a fitted effect of over 55% in size
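Cell growth measured by CellTiter-Glo luminescence after a minimum 48 h, 37 C compound exposure with 20 nM CPT in Tdp1-knockout DT40 cells stably expressing hTDP1, seeded 400/well; qHTS titration format.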
TDP1 cell noCPT: qHTS for Inhibitors of human tyrosyl-DNA phosphodiesterase 1 (TDP1): qHTS in cells in absence of CPT; AID 686978, 2013; Potency, µM (doses to about 46.2 µM), for the others: at the top dose activity change, negative = growth inhibition, usual class: inhibitors; DT40 Tdp1-/- hTDP1 cells, no CPT, ATP luminescence, 48 h; actives 15% (n = 420,000); further: potency means the concentration at half of the fitted maximal effect; nearly all actives have a fitted effect of over 55% in size
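Chicken DT40 Tdp1-/- cells complemented with human TDP1, screened without camptothecin (DMSO vehicle only), 400 cells/well. Compounds pin-transferred, cells incubated at 37 °C for at least 48 hr. Growth read as ATP-dependent luminescence (CellTiter-Glo, 30 min at RT).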
IL-1B inflam inh: blocks inflammasome-driven IL-1 beta release; activity change, % at 57.5 µM; actives 4.7% (n = 360,000); AID 743279; THP-1 LPS/ATP IL-1B secretion, AlphaLISA, 16 h; active compounds read low; in the data active means activity change below about -50%; inconclusive means mostly about -30% to -49%
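THP-1 cells pretreated 1 hr with compounds (up to 57.5 uM final), then stimulated with LPS (250 ng/mL final) plus ATP (1.25 mM final); secreted IL-1B measured by AlphaLISA after 16 hr, decreased signal indicating inhibition.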
Six1-Eya2 blk: Six1/Eya2 interaction inhibition; AID 651725; actives 0.56% (n = 360,000); Q15475+O00167; activity change, % (test concentration not listed); AlphaScreen GST-Six1/His-Eya2 binding, biochemical; active compounds read low; in the data active means activity change below about -65%; inconclusive means mostly about -30% to -63%
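Six1/Eya2 binding was read as AlphaScreen signal after compounds were pinned into GST-Six1 plus His-tagged Eya2 (5X stock 250/500 nM) in pH 8.0 Tris/NaCl/TCEP buffer, beads added, then incubated 1 h, 37 C, dark.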
* marks the source's active call; other numbers are inactive results; ? = inconclusive; . = no result given; [ ] = remark or other dose. Unless noted, the call rests on the fitted dose curve; in most records, active means well fitted curve in the direction sought with a large enough effect; inconclusive means small, poorly fitted or top-dose-only effect, or another doubt; inactive means no such curve, though single readings can be large; an effect the other way counts as inactive or inconclusive. On the % scale 0 is the no-effect control and ±100 the full control effect.

SMILES | CtBP-E1A blk | TDP1 inh | TDP1 cell CPT | TDP1 cell noCPT | IL-1B inflam inh | Six1-Eya2 blk
Cc1cccc(C)c1NC(=O)CS(=O)CC(=O)Nc1ccc(F)cc1F (stereo not drawn) | -5.5 | 2.1% | -19.9% | -4.4% | 0.0 | 11.3
CC(C)(C)[Si](C)(C)c1c2c(nc3ccc(OCc4ccccc4)cc13)-c1cccc(=O)n1C2 | . | -0.9% | . | . | . | .
c1ccc(CNc2ccccn2)cc1 | . | . | -0.8% | -28.6% | 5.7 | -0.7
N#Cc1nc(COc2cccc(Cl)c2)oc1N1CCN(c2ccccc2)CC1 | -8.6 | 8.4% | ? | ? | -20.1 | ?
CCC(C)NC(=O)c1ccc2nc(Cc3ccccc3)oc2c1 (stereo not drawn) | . | -3.0% | ? | 14.6µM* | . | .
O=C(COc1ccccc1-c1nc(-c2ccccc2)no1)Nc1cccc([N+](=O)[O-])c1 | . | 8.6% | 2.59µM* | ? | . | .
Cc1ccc(C(=O)O/N=C(\c2ccccc2)c2ccncc2)cc1 | 0.0 | 6.2% | 4.4% | -17.4% | 10.9 | -1.7
COC(=O)c1ccc(-c2csc(NC(=O)c3ccc(S(=O)(=O)N4CCc5ccccc5C4)cc3)n2)cc1 | 28.6 | -1.8% | 7.31µM* | 5.8µM* | -1.3 | 13.4
CCn1c(C)c(P(c2ccccc2)c2ccccc2)[n+]2ccccc12 | 0.0 | -2.4% | 2.31µM* | 1.46µM* | -20.4 | 0.1
Cc1ccc2nc(-c3ccc(NC(=O)c4ccccc4S(C)(=O)=O)cc3)sc2c1 | . | 2.8% | ? | 8.2µM* | . | .
O=C1CCCC2=C1C(c1ccc(O)c(Br)c1)C1=C(CCCC1=O)N2c1ccccc1 | -6.5 | 2.7% | ? | 23.1µM* | -7.6 | -4.4
C[C@@H](c1ccccc1)N1C[C@@H](COCc2ccccc2)Oc2cc(N3CC[C@H](O)C3)ccc2S1(=O)=O | -15.3 | . | ? | 18.4µM* | 17.4 | -13.8
N#Cc1ccc(NC(=O)Cn2cnc([N+](=O)[O-])c2)cc1 | 7.5 | 4.1% | -27.2% | 9.6% | 34.0 | 8.2
C[C@]12c3[nH]c4cc(-c5ccco5)ccc4c3CCN1C(=O)[C@@H](CC(=O)NCCc1ccccn1)C[C@@H]2C(=O)N1CCOCC1 | 0.1 | 1.7%[56.1 µM] | ? | ? | 9.8 | -5.2
CCOC(=O)C(C(=O)c1ccccc1)C1CC(C)NC(=S)N1 (stereo not drawn) | -12.2 | -0.6% | -1.3% | 5.7% | 4.4 | 4.6
CCC(=O)N1CCC2(CC1)Oc1ccc(Cl)cc1C(=O)C21CC(c2ccc(Cl)cc2)=NO1 (stereo not drawn) | -6.7 | 3.5% | ? | 13µM* | ? | -11.3
O=[N+]([O-])c1ccc(N2CCCC2)cc1NCc1ccccc1 | -11.8 | -2.1% | -19.6% | ? | 19.0 | -23.2
COc1ccc(CNC(=O)CSc2ncc3c(n2)-c2cc(Cl)ccc2N(Cc2ccccc2)S3(=O)=O)cc1OC | . | 2.6% | 14.6µM* | 11.6µM* | . | .
CCc1noc(C)c1C(=O)N(CC)c1nc2c(C)cccc2s1 | 11.0 | -16.7% | ? | 18.4µM* | 3.2 | 3.6
COc1ccc([C@H]2CC(=O)C=C(c3cccc(OC(F)(F)F)c3)C2)cc1 | 15.7 | -9.8% | 23.1µM* | ? | -8.1 | 3.9
CCC(=O)N1CCc2cc(CNS(=O)(=O)c3ccc(C(C)C)cc3)ccc21 | . | 3.8% | ? | ? | . | .
CCn1cc(C(=O)N2CCN(c3ccc([N+](=O)[O-])cc3)CC2)c(=O)c2ccc(C)nc21 | -0.7 | 1.2% | ? | ? | -12.2 | 1.3
CCOC(=O)CC1(NC(=O)c2cc(COc3ccc(F)c(F)c3)on2)CCCCC1 | 21.0 | -17.4% | 23.1µM* | 18.4µM* | 27.3 | 13.4
Cc1cc(N2CCOCC2)nc2ccc(NC(=O)C3CCCCC3)cc12 | . | 0.2% | 12.6µM* | 10µM* | . | .
COc1ccc(-c2cc(N3C(=O)Nc4ccccc4N3O)n[nH]2)c(OC)c1 | 2.6 | 10.0% | -11.0% | 18.9% | -20.4 | 0.8
